Where “and” joins values, the source holds several entries; their conditions need not be identical. Equal entries are not always repeated. Results filed as inconclusive are left out. More than one record can exist for a structure, and the calls need not agree. Calls of active or inactive are those of the source. Unless noted, the call rests on the fitted dose curve.

Experiment [1] can be described thus: qHTS assay to identify small molecule antagonists of the sonic hedgehog signaling (Shh) pathway (AID 1259369). Further: nearly all actives have a fitted effect of over 45% in size. Further: potency means the concentration at half of the fitted maximal effect. In short, it runs like this: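 NIH/3T3 stable Gli1-Luc clone, 2,000 cells/well, 4hr settle; cpd + conditioned medium 24hr; Luc reagent 30min RT; luminescence.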
Background: Quantitative high-throughput screening tests each substance at several concentrations.

The target of experiment [2] is Estrogen receptor beta (Homo sapiens) (UniProt Q92731). The experiment is described as follows: qHTS assay to identify small molecule agonists of the estrogen receptor beta (ER-beta) signaling pathway (AID 1259377; active means well fitted activation curve with a large enough effect in the signal ratio in the repeat runs, not every such curve was filed as active; the % refers to the signal ratio). In short, it runs like this: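 Screening used GripTite ER-beta-UAS-bla cells held in 2% charcoal-stripped FBS medium. After overnight (16 hr) compound incubation at 37C, beta-lactamase activity was detected with a FRET substrate by fluorescence.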

Experiment [3] shares this target. The experiment is described as follows: qHTS assay to identify small molecule antagonists of the estrogen receptor beta (ER-beta) signaling pathway (AID 1259378; active means well fitted inhibition curve with a large enough effect in the signal ratio in the repeat runs, not every such curve was filed as active; the % refers to the signal ratio). In short, it runs like this:
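ER-beta-UAS-bla HEK293T cells in 2% charcoal-stripped FBS medium treated with compound plus 1nM final 17-beta-estradiol for 16 hr at 37C. Beta-lactamase reporter read by FRET substrate fluorescence after 2 hours at room temperature.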

Experiment [4] is described as follows: qHTS assay to identify small molecule agonists of the androgen receptor (AR) signaling pathway in the presence of an antagonist - cell viability counter screen (AID 1259379; active means well fitted curve in the direction sought with a large enough effect in the repeat runs; an effect the other way counts as inactive or inconclusive; further: nearly all actives have a fitted effect of over 25% in size; further: potency means the concentration at half of the fitted maximal effect). The method in brief: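 MDA-kb2 viability measured by CellTiter-Fluor fluorescence in the same wells as the luciferase signal; nilutamide 3.0uM final; 15-point compound titration; 16 hr at 37C.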

A short description of experiment [5]: qHTS assay to identify small molecule antagonists of the estrogen receptor beta (ER-beta) signaling pathway - cell viability counter screen (AID 1259382; active means well fitted curve in the direction sought with a large enough effect in the repeat runs; an effect the other way counts as inactive or inconclusive; further: nearly all actives have a fitted effect of over 55% in size; further: potency means the concentration at half of the fitted maximal effect). The method in brief:
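Readout: luminescence, CellTiter-Glo, same wells as bla assay. System: ER-beta-UAS-bla GripTite HEK293T, 2% charcoal-stripped FBS. Exposure: compounds plus 1nM 17-beta-estradiol, 16 hr, 37C.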

Experiment [6] is described as follows: qHTS assay to identify small molecule agonists or antagonists of the thyroid stimulating hormone receptor (TSHR) signaling pathway - wild type cell line counter screen (AID 1259384). In short, it runs like this:
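Wild-type Hek293 cells, 800/well, 18 h at 37C, then compound with Ro20-1724 for 30 min RT. cAMP by HTRF (cAMP-d2/anti-cAMP cryptate), 1 h RT, fluorescence read. 15 concentrations, triplicates.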

The target in experiment [7] is Thyrotropin receptor (Homo sapiens) (UniProt P16473). Briefly: qHTS assay to identify small molecule antagonists of the thyroid stimulating hormone receptor (TSHR) signaling pathway (AID 1259385). Further: nearly all actives have a fitted effect of over 20% in size. Further: potency means the concentration at half of the fitted maximal effect. The method in brief:
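TSHR-HEK293 cells (800/well) plated 18 h, then compounds with Ro20-1724 and TSH at 1.5 ng/mL final, 30 min at room temperature. cAMP quantified by HTRF (cAMP-d2/anti-cAMP-cryptate, 1 h); 15 concentrations in triplicate.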

The nature of experiment [8]: qHTS assay to identify small molecule agonists of the estrogen receptor alpha (ER-alpha) signaling pathway in the presence of an antagonist - cell viability counter screen (AID 1259386; active means well fitted curve in the direction sought with a large enough effect in the repeat runs; an effect the other way counts as inactive or inconclusive;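 further: cells exposed to compounds for 22 h at 37 °C before the viability read; nearly all actives have a fitted effect of over 30% in size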; further: potency means the concentration at half of the fitted maximal effect). The method in brief:
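The test measures whether compounds kill ER-alpha reporter cells (VM7Luc4E2) under antagonist co-treatment (ICI-182,780, 10.0nM). Fluorescence from CellTiter-Fluor is read after a 22hr exposure.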

Experiment [9] concerns the target Progesterone receptor (Homo sapiens) (UniProt P06401). Briefly: qHTS assay to identify small molecule agonists of the progesterone receptor (PR) signaling pathway (AID 1346784). Further: nearly all actives have a fitted effect of over 30% in size. Further: potency means the concentration at half of the fitted maximal effect. The method in brief:
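Seed PR-UAS-bla HEK 293T cells (2% charcoal-stripped FBS), incubate 6 hr at 37C; add compounds in DMSO, 16 hr at 37C; add LiveBLAzer B/G substrate, 2 hr RT; read fluorescence intensity.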

Experiment [10] has the same target. The experiment is described as follows: qHTS assay to identify small molecule antagonists of the progesterone receptor (PR) signaling pathway (AID 1346795; active means well fitted inhibition curve with a large enough effect in the signal ratio in the repeat runs, not every such curve was filed as active; the % refers to the signal ratio; further: potency means the concentration at half of the fitted maximal effect). The method in brief: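 Screening used a GripTite HEK293T line with PR-responsive UAS-beta-lactamase. Cells were challenged with compound in the presence of 1 nM R5020 final for 16 hr at 37C; B/G FRET substrate, 2 hr room temperature, fluorescence.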

Experiment [11] in a line: qHTS assay to identify small molecule antagonists of the progesterone receptor (PR) signaling pathway - cell viability counter screen (AID 1346798; active means well fitted curve in the direction sought with a large enough effect in the repeat runs; an effect the other way counts as inactive or inconclusive; further: series mostly up to about 92 µM; nearly all actives have a fitted effect of over 50% in size). In short, it runs like this: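 Measures cytotoxicity in parallel with the PR antagonist reporter read: HEK293T PR-UAS-bla cells get compound and R5020 for 16 hr, and remaining viable cells are quantified by CellTiter-Glo luminescence.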

The nature of experiment [12]: qHTS assay to identify small molecule agonists of the progesterone receptor (PR) signaling pathway - cell viability counter screen (AID 1346799). Further: nearly all actives have a fitted effect of over 45% in size. The method in brief: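 Using the same plates as the PR reporter screen, HEK293T PR-UAS-bla cells received compounds for 16 hr at 37C and were then lysed with CellTiter-Glo; luminescence was read 30 min later at room temperature.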

Experiment [13] is described as follows: qHTS assay to identify small molecule agonists of the TGF-beta/Smad signaling pathway - cell viability counter screen (AID 1346829; active means well fitted curve in the direction sought with a large enough effect in the repeat runs; an effect the other way counts as inactive or inconclusive; further: top concentration of the series differs between compounds; nearly all actives have a fitted effect of over 45% in size). In short, it runs like this: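 Luminescence from CellTiter-Glo, read after a 30 min room-temperature incubation, gives cell viability of SBE-bla HEK 293T cells treated 5 hr with compounds at 37 C.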
Experiment [14] is described as follows: qHTS assay to identify small molecule agonists of the TGF-beta/Smad signaling pathway (AID 1346859; active means well fitted activation curve with a large enough effect in the signal ratio in the repeat runs, not every such curve was filed as active; the % refers to the signal ratio; further: series mostly up to about 77 µM). In short, it runs like this: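 Beta-lactamase reporter activity downstream of Smad binding elements was measured in stably transfected HEK 293T cells; compounds were incubated for 5 hr, substrate for 2 hr at room temperature.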
The target of experiment [15] is Thyrotropin-releasing hormone receptor (Homo sapiens) (UniProt P34981). The experiment is described as follows: qHTS assay to identify small molecule antagonists of the thyrotropin-releasing hormone receptor (TRHR) signaling pathway (AID 1346877; active means well fitted inhibition curve with a large enough effect in the repeat runs, not every such curve was filed as active; further: series mostly up to about 51 µM). In short, it runs like this: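 Overnight-plated (18 h, 37 °C) HEK293 cells expressing TRHR were dye-loaded 2 h, treated with compound, then stimulated with TRH at 1 nM final. Fluorescence intensity was captured every second for 3 min.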

The target is the same in experiment [16]. Briefly: qHTS assay to identify small molecule agonists of the thyrotropin-releasing hormone receptor (TRHR) signaling pathway (AID 1346891).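 Further: HEK293 cells expressing TRHR with calcium dye readout; series mostly up to about 58 µM.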 In short, it runs like this:
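Overnight-plated (18 h, 37 °C, 5% CO2) TRHR-Hek293 cells; 2 h calcium dye at 37 °C; compound in DMSO; 3-min kinetic fluorescence read.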

Experiment [17] is described as follows: qHTS assay to identify small molecule agonists of the estrogen receptor beta (ER-beta) signaling pathway - cell viability counter screen (AID 1259380; active means well fitted curve in the direction sought with a large enough effect in the repeat runs; an effect the other way counts as inactive or inconclusive; further: nearly all actives have a fitted effect of over 30% in size; further: potency means the concentration at half of the fitted maximal effect). The method in brief:
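Measured: luminescence from CellTiter-Glo after 30 min at room temperature, added to wells already read for the LiveBLAzer FRET reporter (2 hr substrate); ER-beta-UAS-bla HEK293T cells had 16 hr compound treatment at 37C, 5% CO2.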

The nature of experiment [18]: qHTS assay to identify small molecule antagonists of the TGF-beta/Smad signaling pathway - cell viability counter screen (AID 1346824; active means well fitted curve in the direction sought with a large enough effect in the repeat runs; an effect the other way counts as inactive or inconclusive; further: nearly all actives have a fitted effect of over 50% in size). The method in brief: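 SBE-bla HEK 293T cells, incubated overnight, then compound plus 0.25 ng/mL TGF-beta1 (stock added) for 5 hr at 37 C. Viability was read in the same wells by CellTiter-Glo luminescence after 30 min at room temperature.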

For experiment [19], the target named is Androgen receptor (Homo sapiens) (UniProt P10275). The experiment is described as follows: qHTS assay to identify small molecule agonists of the androgen receptor (AR) signaling pathway in the presence of an antagonist (AID 1259381). Further: nearly all actives have a fitted effect of over 15% in size. In short, it runs like this:
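Luminescent ONE-Glo read, 30min at room temperature, follows 16hr compound exposure (15 concentrations) of MDA-kb2 cells at 37C, 0% CO2, with nilutamide added at 3.0uM final.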

Experiment [20] deals with Estrogen receptor (Homo sapiens) (UniProt P03372). Briefly: qHTS assay to identify small molecule agonists of the estrogen receptor alpha (ER-alpha) signaling pathway in the presence of an antagonist (AID 1259383). Further: top concentration of the series differs between compounds; nearly all actives have a fitted effect of over 15% in size. The method in brief:
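Quantitative HTS confirmation: compounds titrated at 15 concentrations onto estrogen-deprived VM7Luc4E2 cells carrying a four-ERE luciferase construct, with ICI-182,780 present at 10.0nM final. Signal is luminescence after 22hr exposure.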

Sequence of Estrogen receptor (Homo sapiens) (P03372 whole entry, looked up): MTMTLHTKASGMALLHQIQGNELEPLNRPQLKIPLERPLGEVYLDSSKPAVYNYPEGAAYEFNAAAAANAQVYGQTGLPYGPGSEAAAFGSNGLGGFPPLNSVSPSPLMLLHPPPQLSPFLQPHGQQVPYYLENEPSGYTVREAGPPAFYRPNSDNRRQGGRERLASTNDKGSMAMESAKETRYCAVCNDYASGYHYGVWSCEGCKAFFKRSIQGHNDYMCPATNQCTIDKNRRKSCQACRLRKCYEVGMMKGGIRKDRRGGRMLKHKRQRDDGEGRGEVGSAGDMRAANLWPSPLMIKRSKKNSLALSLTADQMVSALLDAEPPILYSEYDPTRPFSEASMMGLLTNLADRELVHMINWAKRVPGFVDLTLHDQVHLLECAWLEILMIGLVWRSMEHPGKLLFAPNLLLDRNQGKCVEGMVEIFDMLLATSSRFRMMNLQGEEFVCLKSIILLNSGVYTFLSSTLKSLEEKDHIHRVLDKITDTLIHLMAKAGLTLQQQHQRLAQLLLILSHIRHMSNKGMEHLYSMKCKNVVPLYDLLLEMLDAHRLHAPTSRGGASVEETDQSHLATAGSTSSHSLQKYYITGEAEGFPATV
Sequence of Progesterone receptor (Homo sapiens) (P06401 whole entry, looked up): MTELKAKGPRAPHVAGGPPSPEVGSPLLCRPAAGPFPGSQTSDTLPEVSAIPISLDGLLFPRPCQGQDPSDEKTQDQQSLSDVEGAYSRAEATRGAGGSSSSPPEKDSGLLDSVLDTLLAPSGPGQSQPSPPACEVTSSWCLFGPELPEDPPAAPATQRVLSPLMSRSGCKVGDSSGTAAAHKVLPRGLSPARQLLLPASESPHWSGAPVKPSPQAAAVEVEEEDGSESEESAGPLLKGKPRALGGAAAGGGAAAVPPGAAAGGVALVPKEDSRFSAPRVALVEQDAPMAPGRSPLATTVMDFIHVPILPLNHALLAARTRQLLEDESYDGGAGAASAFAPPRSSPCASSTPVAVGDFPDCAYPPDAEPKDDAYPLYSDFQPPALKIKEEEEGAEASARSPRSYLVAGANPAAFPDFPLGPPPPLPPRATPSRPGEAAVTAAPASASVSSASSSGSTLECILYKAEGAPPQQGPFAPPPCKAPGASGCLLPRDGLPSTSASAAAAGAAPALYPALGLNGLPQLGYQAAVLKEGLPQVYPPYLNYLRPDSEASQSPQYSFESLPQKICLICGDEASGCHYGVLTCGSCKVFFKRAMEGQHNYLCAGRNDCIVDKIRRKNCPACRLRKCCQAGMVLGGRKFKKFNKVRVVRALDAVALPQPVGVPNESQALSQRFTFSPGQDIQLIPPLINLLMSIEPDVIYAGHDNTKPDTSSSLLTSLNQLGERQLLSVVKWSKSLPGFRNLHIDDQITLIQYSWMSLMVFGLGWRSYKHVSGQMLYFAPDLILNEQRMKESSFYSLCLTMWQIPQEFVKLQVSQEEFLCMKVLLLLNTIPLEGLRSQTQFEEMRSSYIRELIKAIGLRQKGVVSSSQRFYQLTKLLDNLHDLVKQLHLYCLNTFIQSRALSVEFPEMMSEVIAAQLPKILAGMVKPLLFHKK
Sequence of Thyrotropin receptor (Homo sapiens) (P16473 whole entry, looked up): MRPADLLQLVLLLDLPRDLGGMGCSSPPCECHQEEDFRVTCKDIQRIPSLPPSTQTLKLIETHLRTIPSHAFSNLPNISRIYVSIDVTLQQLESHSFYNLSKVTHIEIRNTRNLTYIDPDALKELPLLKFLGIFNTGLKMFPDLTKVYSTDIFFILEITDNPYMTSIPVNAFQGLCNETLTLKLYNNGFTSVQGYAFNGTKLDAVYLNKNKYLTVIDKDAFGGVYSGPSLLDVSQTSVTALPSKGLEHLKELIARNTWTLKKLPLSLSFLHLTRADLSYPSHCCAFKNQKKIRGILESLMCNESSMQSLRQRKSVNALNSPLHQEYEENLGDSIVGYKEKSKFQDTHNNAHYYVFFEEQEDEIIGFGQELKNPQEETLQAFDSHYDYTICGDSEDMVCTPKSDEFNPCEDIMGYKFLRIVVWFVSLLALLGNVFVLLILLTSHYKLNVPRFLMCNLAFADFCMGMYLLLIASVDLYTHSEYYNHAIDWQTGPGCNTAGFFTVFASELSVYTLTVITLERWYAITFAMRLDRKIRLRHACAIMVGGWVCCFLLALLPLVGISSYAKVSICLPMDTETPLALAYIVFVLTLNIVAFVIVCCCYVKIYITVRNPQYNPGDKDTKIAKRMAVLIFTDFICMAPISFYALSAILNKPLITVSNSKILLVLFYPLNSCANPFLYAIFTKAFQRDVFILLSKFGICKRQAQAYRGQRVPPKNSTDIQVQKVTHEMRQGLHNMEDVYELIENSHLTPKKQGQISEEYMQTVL
Sequence of Androgen receptor (Homo sapiens) (P10275 whole entry, looked up): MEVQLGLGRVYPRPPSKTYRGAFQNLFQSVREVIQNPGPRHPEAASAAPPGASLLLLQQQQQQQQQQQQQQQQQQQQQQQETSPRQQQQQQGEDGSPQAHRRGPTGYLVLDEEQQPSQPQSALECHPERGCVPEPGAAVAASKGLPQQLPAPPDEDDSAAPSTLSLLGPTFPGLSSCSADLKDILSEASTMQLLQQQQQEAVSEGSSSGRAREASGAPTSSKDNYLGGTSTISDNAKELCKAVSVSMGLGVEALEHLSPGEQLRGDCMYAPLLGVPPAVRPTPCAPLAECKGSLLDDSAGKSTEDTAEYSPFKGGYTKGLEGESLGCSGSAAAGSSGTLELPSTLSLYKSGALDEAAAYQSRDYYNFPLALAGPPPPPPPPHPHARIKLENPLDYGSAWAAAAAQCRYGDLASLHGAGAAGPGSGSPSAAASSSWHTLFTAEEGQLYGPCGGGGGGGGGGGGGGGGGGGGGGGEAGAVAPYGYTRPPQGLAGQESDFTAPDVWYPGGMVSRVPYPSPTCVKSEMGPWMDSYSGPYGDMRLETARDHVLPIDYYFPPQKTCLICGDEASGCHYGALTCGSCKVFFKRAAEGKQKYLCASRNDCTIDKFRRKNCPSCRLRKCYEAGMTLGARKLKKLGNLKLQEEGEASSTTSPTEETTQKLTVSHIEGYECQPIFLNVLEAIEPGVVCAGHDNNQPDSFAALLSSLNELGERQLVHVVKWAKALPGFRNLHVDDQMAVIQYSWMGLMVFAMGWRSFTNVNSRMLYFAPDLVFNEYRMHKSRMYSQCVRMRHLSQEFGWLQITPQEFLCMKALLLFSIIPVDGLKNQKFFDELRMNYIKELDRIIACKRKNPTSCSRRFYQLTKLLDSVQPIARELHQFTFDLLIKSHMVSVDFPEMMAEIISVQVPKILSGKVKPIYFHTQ
Sequence of Thyrotropin-releasing hormone receptor (Homo sapiens) (P34981 whole entry, looked up): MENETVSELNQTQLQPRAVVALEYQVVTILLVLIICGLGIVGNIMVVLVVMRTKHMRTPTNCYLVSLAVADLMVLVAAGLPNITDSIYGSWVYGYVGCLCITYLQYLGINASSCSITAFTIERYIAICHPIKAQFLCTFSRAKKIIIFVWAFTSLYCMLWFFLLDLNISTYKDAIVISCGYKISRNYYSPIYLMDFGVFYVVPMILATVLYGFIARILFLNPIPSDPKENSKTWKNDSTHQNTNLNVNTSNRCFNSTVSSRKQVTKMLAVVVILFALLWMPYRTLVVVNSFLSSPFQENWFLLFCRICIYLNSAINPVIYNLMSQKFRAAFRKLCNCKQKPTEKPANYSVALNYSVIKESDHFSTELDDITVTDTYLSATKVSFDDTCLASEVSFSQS
Sequence of Estrogen receptor beta (Homo sapiens) (Q92731 whole entry, looked up): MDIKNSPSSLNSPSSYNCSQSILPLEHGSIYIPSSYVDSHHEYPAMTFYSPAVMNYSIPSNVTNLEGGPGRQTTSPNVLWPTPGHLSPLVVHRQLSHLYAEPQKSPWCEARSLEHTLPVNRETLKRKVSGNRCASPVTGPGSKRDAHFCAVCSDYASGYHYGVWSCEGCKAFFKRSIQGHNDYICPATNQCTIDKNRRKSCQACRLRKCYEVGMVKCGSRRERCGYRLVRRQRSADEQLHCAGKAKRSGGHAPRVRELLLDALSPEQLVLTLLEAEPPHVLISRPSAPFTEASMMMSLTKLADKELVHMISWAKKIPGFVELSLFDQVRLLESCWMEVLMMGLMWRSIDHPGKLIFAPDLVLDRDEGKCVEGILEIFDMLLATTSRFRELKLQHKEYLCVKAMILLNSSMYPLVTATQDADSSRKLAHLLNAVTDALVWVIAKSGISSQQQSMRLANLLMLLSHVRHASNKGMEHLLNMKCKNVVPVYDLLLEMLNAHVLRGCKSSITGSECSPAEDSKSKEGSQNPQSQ

Turning to `Clc1cccc(Cl)c1`, the Potency result in [1], in [2], in experiment [3], in experiment [4], in experiment [5] and in [6] was “inactive” in each case. Besides, the Potency entry in [7], in [8], in [9], in experiment [10], in experiment [11] and in [12] was “inactive” throughout. Moreover, the Potency entry in experiment [13], in experiment [14] and in experiment [15] was “inactive” throughout. Besides, the call in experiment [16] was inactive.
Turning to `CC(O)CN(CC(C)O)CC(C)O` (stereo unspecified), the Potency entry in experiment [1], in [2], in [3], in experiment [4], in experiment [17] and in [5] was “inactive” in each case. Moreover, the Potency entry in experiment [6], in [7], in experiment [8], in [9], in [10] and in experiment [11] was “inactive” each time. Moreover, the Potency entry in experiment [12], in [18], in experiment [13], in experiment [14] and in experiment [15] was “inactive” each time. The outcome in experiment [16] was inactive.
On to `CNC(=O)Oc1cccc2c1OC(C)(C)C2`, for which the Potency entry in [1], in experiment [3], in experiment [4], in [17], in experiment [5] and in experiment [20] was “inactive” throughout. For the same compound, the Potency result in [6], in experiment [7], in experiment [8], in [9], in experiment [10] and in [11] was “inactive” each time. In addition, the Potency entry in [12], in experiment [13], in experiment [14] and in [15] was “inactive” in each case. The result in experiment [19] and in experiment [16] was inactive.
With `Oc1ccc(Cl)cc1Cc1ccccc1`, the Potency was 13.7 µM (active) and 24.6 µM (active) in experiment [1]; 54.5 µM (active) and 27.6 µM (active) in experiment [17]; 48.6 µM (active) and 52.1 µM (active) in experiment [5]; “inactive and 55.1 µM (active)” in experiment [7]; 7.7 µM (active) and 10.6 µM (active) in experiment [10]. Moreover, the Potency result in experiment [3], in experiment [4], in experiment [6], in [8], in experiment [9] and in experiment [11] was “inactive” throughout. Further, the Potency entry in [13], in [14] and in [15] was “inactive” throughout. Besides, the result in experiment [19] was inactive.
Turning to `c1ccc2c(c1)Nc1ccccc1S2`, the Potency entry in [1], in experiment [2], in [3], in experiment [4], in experiment [17] and in experiment [5] was “inactive” each time. Besides, the Potency result in experiment [20], in [8], in [11], in experiment [12], in experiment [13] and in experiment [14] was “inactive” throughout. Also, the Potency result in experiment [15] was “inactive”. Also, in [9], the Potency is 1.54 µM (active) and inactive.
As for `CCNc1nc(Cl)nc(NC(C)(C)C#N)n1`, the Potency in [1] is 685 nM (active). Moreover, the Potency entry in [2], in [3], in [4], in experiment [17], in experiment [5] and in experiment [6] was “inactive” in each case. For the same compound, the Potency entry in [7], in experiment [8], in [9], in [10], in experiment [11] and in experiment [12] was “inactive” in each case. Further, the Potency result in [13] is “inactive”.
Regarding `O=[N+]([O-])c1ccc(Nc2ccccc2)cc1`, the Potency in [1] was 17200 nM (active); in experiment [4] it was 30.9 µM (active) and 30.6 µM (active); in experiment [8], 27.5 µM (active) and 27.3 µM (active). The Potency entry in experiment [2], in experiment [17], in experiment [5], in experiment [20], in experiment [6] and in experiment [7] was “inactive” each time. Also, the Potency entry in experiment [9], in experiment [11], in experiment [18], in [13], in [14] and in [15] was “inactive” in each case. For the same compound, the result in [16] was inactive.
